Experimental findings from PMC5540273 (PLoS ONE, 2017) are described below.

Some test systems named below: AURKA; AURKB; AURKC; AXL; BLK; BMPR1A; BMPR1B; BMPR2; BMX; BRAF; BRSK1; BRSK2; BTK; BUB1; CAMK1B; CAMK1D; CAMK1G.
Holding throughout (conditions): concentration: 1 μM, replicates: in singlicate; n = 1
The test system of a further assay is T1, ASK2.
T1 construct: gene MAP3K6

For a further assay, the system named is T2, BIKE.
T2 construct: gene BMP2K

In another assay the test system is T3, BRK.
T3 construct: gene PTK6
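Also: KINOMEscan kinase panel screen.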

For `COc1cccc(C2=C(Nc3cccc(O)c3)C(=O)NC2=O)c1` [SB-390771], the “%Inh” value in the assay with ASK2 is listed as 0%; in the assay with AURKA, 16%; in the assay on AURKB it was 24%; with AURKC, 0%; with AXL, 1%; with BIKE, 0%. Further, the “%Inh” value in the assay with BLK stood at 0%; in the assay with BMPR1A, 0%; with BMPR1B, 0%; in the assay with BMPR2, 36%; in the assay on BMX, 4%; with BRAF, 0%. The “%Inh” value was found to be 33% in the assay with BRK; 7% in the assay with BRSK1; 7% in the assay with BRSK2; 0% in the assay with BTK; 42% in the assay on BUB1; 29% in the assay on CAMK1B. For the same molecule, the “%Inh” value is listed as 13% in the assay on CAMK1D and 0% with CAMK1G.

`N#CC1(c2cccc(C(=O)Nc3cccc(Oc4ccc5nc(NC(=O)C6CC6)sc5n4)c3)c2)CC1`: the “%Inh” value stood at 3% in the assay on ASK2; 0% with AURKA; 57% with AURKB; 48% in the assay on AURKC; 62% with AXL; 1% in the assay with BIKE. Moreover, the “%Inh” value stood at 95.2% in the assay on BLK; 0% with BMPR1A; 0% in the assay with BMPR1B; 0% with BMPR2; 0% with BMX; 99.9% in the assay with BRAF. Moreover, the “%Inh” value in the assay with BRK was 18%; in the assay with BRSK1, 13%; with BRSK2 it was 0%; in the assay on BTK it was 6%; in the assay on BUB1, 0%; in the assay with CAMK1B, 0%. Also, the results for the “%Inh” value with CAMK1D and with CAMK1G were 2% and 0%, respectively.

As for `O=C(Nc1n[nH]c2nc(-c3ccccc3O)ccc12)C1CC1` [SB-711880], the “%Inh” value in the assay on ASK2 is listed as 34%; in the assay with AURKA, 31%; in the assay on AURKB, 81%; in the assay on AURKC it was 6%; with AXL, 18%; with BIKE, 41%. Also, the “%Inh” value in the assay with BLK was determined as 0%; in the assay with BMPR1A, 0%; with BMPR1B, 0%; in the assay with BMPR2, 8%; in the assay on BMX, 0%; in the assay on BRAF it was 0%. Moreover, the “%Inh” value in the assay with BRK is recorded as 0%; in the assay on BRSK1 it was 38%; with BRSK2, 19%; with BTK, 0%; with BUB1 it was 2%; in the assay with CAMK1B it was 9%. The results for the “%Inh” value with CAMK1D and with CAMK1G were 4% and 0%, respectively.

With `COc1ccc(C)c(Nc2ccnc(Nc3ccc(-c4cnc[nH]4)cc3)n2)c1.Cl` [GW784041], the “%Inh” value with ASK2 came out at 0%; with AURKA, 20%; with AURKB it was 8%; with AURKC it was 56%; in the assay on AXL it was 0%; with BIKE, 37%. For the same molecule, the “%Inh” value with BLK is reported as 59%; in the assay on BMPR1A, 70%; in the assay with BMPR1B it was 99.9%; in the assay on BMPR2 it was 0%; in the assay on BMX it was 46%; in the assay on BRAF it was 0%. The “%Inh” value in the assay with BRK was 20%; in the assay with BRSK1 it was 8%; with BRSK2, 9%; in the assay on BTK, 0%; with BUB1, 0%; in the assay with CAMK1B it was 0%. The “%Inh” value in the assay with CAMK1D is 25%; in the assay on CAMK1G, 8%.

On to `CS(=O)(=O)c1cccc(CNc2nc(Nc3ccc4c(c3)CCC(=O)N4)ncc2C(F)(F)F)c1`, for which the “%Inh” value with ASK2 was 0%; in the assay with AURKA, 97.8%; in the assay with AURKB it was 96.7%; in the assay with AURKC, 71%; in the assay with AXL, 23%; with BIKE, 82%. Further, the “%Inh” value with BLK is 0%; in the assay with BMPR1A it was 0%; in the assay on BMPR1B it was 0%; with BMPR2 it was 39%; in the assay with BMX, 0%; with BRAF it was 0%. Also, the “%Inh” value with BRK, with BRSK1, in the assay on BRSK2, with BTK, with BUB1 and in the assay with CAMK1B was 0% throughout. Moreover, the “%Inh” value with CAMK1D turned out to be 8%; in the assay with CAMK1G, 0%.

Take `Fc1cc(Cl)ccc1Nc1ccnc2cc(-c3ccc(CN4CCOCC4)o3)ccc12` [GW560109]: the “%Inh” value amounted to 8% in the assay on ASK2; 89% in the assay on AURKA; 35% in the assay with AURKB; 35% with AURKC; 40% in the assay on AXL; 21% in the assay with BIKE. Besides, the “%Inh” value in the assay with BLK was 94.4%; with BMPR1A, 18%; with BMPR1B it was 62%; in the assay on BMPR2, 0%; in the assay with BMX, 35%; with BRAF it was 39%. Moreover, the “%Inh” value in the assay on BRK came out at 86%; with BRSK1 it was 13%; in the assay with BRSK2 it was 0%; with BTK, 46%; in the assay on BUB1, 25%; in the assay with CAMK1B, 24%. Moreover, the “%Inh” value in the assay with CAMK1D and in the assay with CAMK1G was 0% in each case.

For the molecule `Cc1ccc(NC(=O)c2cccc(N3CCCCC3)c2)cc1-c1ccc(C(=O)NCC2CC2)cc1` [GSK1917008], the “%Inh” value with ASK2 amounted to 11%; in the assay on AURKA, 0%; in the assay with AURKB, 0%; in the assay with AURKC it was 7%; in the assay with AXL, 5%; with BIKE, 13%. The “%Inh” value with BLK turned out to be 72%; in the assay with BMPR1A, 0%; with BMPR1B, 2%; in the assay with BMPR2, 0%; with BMX it was 26%; with BRAF, 88%. Besides, the “%Inh” value with BRK is reported as 22%; with BRSK1 it was 6%; with BRSK2 it was 3%; in the assay with BTK it was 0%; in the assay on BUB1, 23%; in the assay on CAMK1B it was 27%. Besides, the results for the “%Inh” value with CAMK1D and in the assay with CAMK1G were 11% and 0%, respectively.

For the molecule `CCOc1nccc(-c2c(-c3ccc(F)cc3)ncn2C2CCNCC2)n1` [SB-249175], the “%Inh” value in the assay with ASK2 came out at 0%; in the assay on AURKA, 52%; in the assay with AURKB, 59%; in the assay with AURKC, 15%; in the assay with AXL it was 54%; in the assay with BIKE it was 0%. Further, the “%Inh” value in the assay with BLK is reported as 0%; with BMPR1A, 100%; in the assay with BMPR1B, 20%; in the assay on BMPR2, 26%; with BMX, 12%; with BRAF, 5%. In addition, the “%Inh” value in the assay on BRK is given as 0%; with BRSK1, 0%; in the assay on BRSK2 it was 11%; in the assay on BTK, 34%; in the assay on BUB1 it was 27%; in the assay on CAMK1B, 31%. Further, the entries for the “%Inh” value in the assay with CAMK1D and in the assay on CAMK1G were 0% and 1%, respectively.

For the molecule `Cl.O=C(Nc1ccc(Oc2ccc3[nH]c(NC(=O)c4ccco4)nc3c2)cc1)Nc1cc(C(F)(F)F)ccc1F` [GW683134], the “%Inh” value is listed as 0% in the assay with ASK2; 0% in the assay on AURKA; 92.6% in the assay with AURKB; 50% in the assay on AURKC; 96% with AXL; 15% with BIKE. The “%Inh” value with BLK is given as 54%; in the assay on BMPR1A, 0%; in the assay on BMPR1B, 0%; in the assay on BMPR2 it was 0%; in the assay with BMX, 1%; with BRAF, 69%. For the same molecule, the “%Inh” value in the assay on BRK amounted to 0%; with BRSK1, 0%; in the assay with BRSK2, 0%; in the assay with BTK, 0%; in the assay on BUB1, 30%; in the assay on CAMK1B, 29%. Besides, the “%Inh” value in the assay on CAMK1D and with CAMK1G was 0% each time.

Consider `CN(c1ccc(NC(=O)N2CCN(CCCN3CCOCC3)CC2)cc1)c1ccnc(Nc2ccc(CS(C)(=O)=O)cc2)n1.Cl` [GW830899], for which the “%Inh” value with ASK2 is reported as 0%; with AURKA it was 84%; in the assay with AURKB it was 76%; in the assay on AURKC it was 75%; in the assay on AXL it was 2%; in the assay on BIKE it was 86%. Besides, the “%Inh” value in the assay with BLK is reported as 0%; with BMPR1A it was 6%; in the assay on BMPR1B it was 7%; with BMPR2, 0%; in the assay on BMX, 0%; with BRAF it was 0%. For the same molecule, the “%Inh” value came to 27% in the assay with BRK; 83% in the assay with BRSK1; 25% with BRSK2; 0% with BTK; 0% in the assay with BUB1; 0% in the assay on CAMK1B. For the same molecule, the “%Inh” value in the assay on CAMK1D is listed as 5%; in the assay with CAMK1G it was 0%.
